# Measurements from the supplement of paper PMC9492666.
# Where a name gives a salt, the structure may show the parent alone.
# Key:
# HCC1937 = test: relative cell viability, compound + erastin, vs DMSO (fraction of DMSO control); higher = less growth inhibition; conditions: 72 h
# MDA-MB-231 = test: as above; conditions: 72 h
# 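Note: viability read by CCK-8 kit in 96-well plates, part of a combination screen pairing lipid-metabolism-targeting compounds with erastin.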
SMILES,relative cell viability (HCC1937),relative cell viability (MDA-MB-231)
CC1CC(OC(=O)C(O)c2ccccc2)CC(C)(C)C1 (configuration not stated) [Cyclandelate] + CCOc1ccccc1-n1c(C(C)N2CCN(C(=O)COc3ccc(Cl)cc3)CC2)nc2ccccc2c1=O [erastin],0.828,0.606
CC(C)n1c(/C=C/C(O)CC(O)CC(=O)O)c(-c2ccc(F)cc2)c2ccccc21 (configuration not stated) [Fluvastatin sodium salt] + CCOc1ccccc1-n1c(C(C)N2CCN(C(=O)COc3ccc(Cl)cc3)CC2)nc2ccccc2c1=O [erastin],0.58,0.869
O=c1c(O[C@@H]2O[C@H](CO)[C@@H](O)[C@H](O)[C@H]2O)c(-c2ccc(O)cc2)oc2cc(O)cc(O)c12 [Astragalin] + CCOc1ccccc1-n1c(C(C)N2CCN(C(=O)COc3ccc(Cl)cc3)CC2)nc2ccccc2c1=O [erastin],0.584,0.749
C=C(C)[C@@H]1CC[C@]2(C)CC[C@]3(C)[C@H](CC[C@@H]4[C@@]5(C)CCC(=O)C(C)(C)[C@@H]5CC[C@]43C)[C@@H]12 + CCOc1ccccc1-n1c(C(C)N2CCN(C(=O)COc3ccc(Cl)cc3)CC2)nc2ccccc2c1=O [erastin],0.608,0.594
"COc1ccc(-c2coc3cc(OC)ccc3c2=O)cc1 [4',7-Dimethoxyisoflavone] + CCOc1ccccc1-n1c(C(C)N2CCN(C(=O)COc3ccc(Cl)cc3)CC2)nc2ccccc2c1=O [erastin]",0.313,0.427
CC[C@H](C)C(=O)O[C@H]1C[C@H](O)C=C2C=C[C@H](C)[C@H](CC[C@@H](O)C[C@@H](O)CC(=O)O)[C@H]21 [Pravastatin sodium] + CCOc1ccccc1-n1c(C(C)N2CCN(C(=O)COc3ccc(Cl)cc3)CC2)nc2ccccc2c1=O [erastin],0.909,1.05
C=C(C)[C@@H]1CCC2=CC(=O)C[C@@H](C)[C@]2(C)C1 [Nootkatone] + CCOc1ccccc1-n1c(C(C)N2CCN(C(=O)COc3ccc(Cl)cc3)CC2)nc2ccccc2c1=O [erastin],0.577,0.706
CN1CCN(C(=O)C2C(C(=O)O)[C@H]3CC[C@@H]2O3)CC1 (some centres not stated) + CCOc1ccccc1-n1c(C(C)N2CCN(C(=O)COc3ccc(Cl)cc3)CC2)nc2ccccc2c1=O [erastin],0.278,0.394
COc1ccc(-c2coc3cc(O)cc(O)c3c2=O)cc1 [Biochanin A] + CCOc1ccccc1-n1c(C(C)N2CCN(C(=O)COc3ccc(Cl)cc3)CC2)nc2ccccc2c1=O [erastin],0.589,0.559
CC(C)C1=CC2=CC[C@@H]3[C@](C)(CCC[C@@]3(C)C(=O)O)[C@H]2CC1 [Abietic Acid] + CCOc1ccccc1-n1c(C(C)N2CCN(C(=O)COc3ccc(Cl)cc3)CC2)nc2ccccc2c1=O [erastin],0.673,1.04
NC(=O)c1ncn([C@@H]2O[C@H](CO)[C@@H](O)[C@H]2O)c1N [AICAR (Acadesine)] + CCOc1ccccc1-n1c(C(C)N2CCN(C(=O)COc3ccc(Cl)cc3)CC2)nc2ccccc2c1=O [erastin],0.85,0.973
CN1CC(O)C2=C/C(=N/NC(N)=O)C(=O)C=C21 (configuration not stated) [Carbazochrome] + CCOc1ccccc1-n1c(C(C)N2CCN(C(=O)COc3ccc(Cl)cc3)CC2)nc2ccccc2c1=O [erastin],0.484,0.682
CCCCC[C@H](O)CC(=O)CCc1ccc(O)c(OC)c1 [6-Gingerol] + CCOc1ccccc1-n1c(C(C)N2CCN(C(=O)COc3ccc(Cl)cc3)CC2)nc2ccccc2c1=O [erastin],0.444,0.693
OC[C@H]1O[C@@H](Oc2cc(O)cc(/C=C/c3ccc(O)cc3)c2)[C@H](O)[C@@H](O)[C@@H]1O [Polydatin] + CCOc1ccccc1-n1c(C(C)N2CCN(C(=O)COc3ccc(Cl)cc3)CC2)nc2ccccc2c1=O [erastin],0.78,0.601
CC(C)CCC[C@@H](C)[C@H]1CC[C@H]2[C@@H]3CCC4=CC(=NO)CC[C@]4(C)[C@H]3CC[C@]12C [Olesoxime] + CCOc1ccccc1-n1c(C(C)N2CCN(C(=O)COc3ccc(Cl)cc3)CC2)nc2ccccc2c1=O [erastin],0.673,0.663
O=C(Nc1cccnn1)N1CCC(=Cc2cccc(Oc3ccc(C(F)(F)F)cn3)c2)CC1 + CCOc1ccccc1-n1c(C(C)N2CCN(C(=O)COc3ccc(Cl)cc3)CC2)nc2ccccc2c1=O [erastin],0.667,0.554
